Source: PubChem BioAssay (EPA / NIEHS)
Active and inactive are the calls of the source. Rule for the calls: active = hit-call score of the fitted dose curve at least 0.9, where 1 is the maximum; inactive = score below 0.9.

Assays:
Details in all cases: mRNA level, 48 h; actives raise or lower the signal
[1] = read-out: Lipoprotein lipase (LPL), LPL (gene 4023); assay: LTEA_HepaRG_LPL: Life Technologies and Expression Analysis (LTEA) Assay for Lipoprotein lipase (LPL) using HepaRG (AID 2283515)
Procedure, shortened: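 Differentiated human HepaRG cells in serum-free induction medium were exposed in duplicate for 48 h to eight half-log concentrations (top 100 uM) in 0.5% DMSO. LPL mRNA was quantified by TaqMan qRT-PCR, normalized to ACTB, GAPDH and POLR2A.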

[2] = read-out: MicroRNA 122 (MIR122), gene 406906; assay: LTEA_HepaRG_MIR122: Life Technologies and Expression Analysis (LTEA) Assay for MicroRNA 122 (MIR122) using HepaRG (AID 2283516); note: the transcript read is the microRNA miR-122
Procedure, shortened: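 HepaRG plated 48 h, switched to serum-free induction medium, then treated in duplicate for 48 h (100 uM top, half-log steps, 0.5% DMSO vehicle). RNA isolated, qRT-PCR performed, concentration-response fitted both directions relative to DMSO.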

[3] = read-out: matrix metalloproteinase-10 (MMP10), MMP10 (gene 4319); assay: LTEA_HepaRG_MMP10: Life Technologies and Expression Analysis (LTEA) Assay for matrix metalloproteinase-10 (MMP10) using HepaRG (AID 2283517)
Procedure, shortened: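 HepaRG, collagen I, ~100,000 cells/well; serum-free induction medium; 48 h exposure, duplicate, 8-pt half-log to 100 uM, 0.5% DMSO. Readout: TaqMan qRT-PCR, normalized to ACTB/GAPDH/POLR2A; bidirectional fit vs DMSO.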

[4] = read-out: MYC, MYC (gene 4609); assay: LTEA_HepaRG_MYC: Life Technologies and Expression Analysis (LTEA) Assay for MYC using HepaRG (AID 2283518)
Procedure, shortened: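 Differentiated HepaRG cells exposed 48 h in serum-free induction medium to 8 concentrations (top 100 uM, half-log steps; 0.5% DMSO), duplicate. MYC mRNA measured by Fluidigm qRT-PCR, normalized to ACTB, GAPDH, POLR2A; bidirectional fit versus DMSO.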

[5] = read-out: matrix metalloproteinase-3 (MMP3), MMP3 (gene 4314); assay: LTEA_HepaRG_MMP3: Life Technologies and Expression Analysis (LTEA) Assay for matrix metalloproteinase-3 (MMP3) using HepaRG (AID 2283519)
Procedure, shortened: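 Differentiated human HepaRG cells, plated 48 h on collagen I, were exposed in duplicate for 48 h in serum-free induction medium to eight half-log concentrations up to 100 uM in 0.5% DMSO. MMP3 mRNA was quantified by TaqMan qRT-PCR, normalised to ACTB, GAPDH and POLR2A.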

[6] = read-out: Paternally Expressed 10 (PEG10), PEG10 (gene 23089); assay: LTEA_HepaRG_PEG10: Life Technologies and Expression Analysis (LTEA) Assay for Paternally Expressed 10 (PEG10) using HepaRG (AID 2283520)
Procedure, shortened: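 HepaRG, 48 h post-plating → serum-free induction medium → 48 h chemical exposure (duplicate, 8-pt, max 100 uM, half-log, 0.5% DMSO) → lysis in RLT → TaqMan qRT-PCR for PEG10, ACTB/GAPDH/POLR2A normalisation.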

[7] = read-out: Protein phosphatase 2A (PPP2R4), PTPA (gene 5524); assay: LTEA_HepaRG_PPP2R4: Life Technologies and Expression Analysis (LTEA) Assay for Protein phosphatase 2A (PPP2R4) using HepaRG (AID 2283522)
Procedure, shortened: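 Readout is PPP2R4 transcript level by microfluidic qRT-PCR after 48 h chemical treatment of human HepaRG liver cells. Concentrations spanned 100 uM downward in half-log steps; gain or loss of signal was fitted relative to DMSO.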

[8] = read-out: Phosphatase and tensin (PTEN), PTEN (gene 5728); assay: LTEA_HepaRG_PTEN: Life Technologies and Expression Analysis (LTEA) Assay for Phosphatase and tensin (PTEN) using HepaRG (AID 2283523)
Procedure, shortened: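 Differentiated human HepaRG cells, plated 48 h then switched to serum-free induction medium, were exposed in duplicate for 48 h to eight half-log concentrations up to 100 uM in 0.5% DMSO. PTEN mRNA measured by TaqMan qRT-PCR, normalized to ACTB/GAPDH/POLR2A, bidirectional fit versus DMSO.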

[9] = read-out: solute carrier (SLC22A1), SLC22A1 (gene 6580); assay: LTEA_HepaRG_SLC22A1: Life Technologies and Expression Analysis (LTEA) Assay for solute carrier (SLC22A1) using HepaRG (AID 2283524)
Procedure, shortened: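 Human HepaRG cells were plated 48 h, switched to serum-free induction medium, then exposed in duplicate for 48 h to 8-point half-log series from 100 uM in 0.5% DMSO. SLC22A1 mRNA measured by qRT-PCR, normalized to ACTB/GAPDH/POLR2A, fitted bidirectionally versus DMSO.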

[10] = read-out: Pyruvate Dehydrogenase Kinase 4 (PDK4), PDK4 (gene 5166); assay: LTEA_HepaRG_PDK4: Life Technologies and Expression Analysis (LTEA) Assay for Pyruvate Dehydrogenase Kinase 4 (PDK4) using HepaRG (AID 2283525)
Procedure, shortened: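 Differentiated human HepaRG cells, pre-cultured 48 h, were exposed in duplicate for 48 h in serum-free induction medium to eight half-log concentrations up to 100 uM in 0.5% DMSO. PDK4 mRNA was quantified by qRT-PCR, normalized to ACTB, GAPDH and POLR2A, bidirectional fitting versus DMSO.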

[11] = read-out: NAD(P)H dehydrogenase [quinone] 1 (NQO1), NQO1 (gene 1728); assay: LTEA_HepaRG_NQO1: Life Technologies and Expression Analysis (LTEA) Assay for NAD(P)H dehydrogenase [quinone] 1 (NQO1) using HepaRG (AID 2283526)
Procedure, shortened: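 HepaRG, 48 h post-plating → serum-free induction medium → test chemical 48 h (duplicate, 100 uM top, half-log x8, 0.5% DMSO) → RNA isolation → qRT-PCR, ACTB/GAPDH/POLR2A normalization; bidirectional curve fit vs DMSO baseline.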

[12] = read-out: Nuclear factor erythroid 2-related factor 2 (Homo sapiens) (UniProt Q16236); assay: LTEA_HepaRG_NFE2L2: Life Technologies and Expression Analysis (LTEA) Assay for Nuclear factor erythroid 2-related factor 2 (NFE2L2) Transcription Factor using HepaRG (AID 2283527);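 note: TaqMan qRT-PCR transcript level normalised to ACTB GAPDH and POLR2A housekeeping genes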
Procedure, shortened: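 Differentiated human HepaRG cells in serum-free induction medium were exposed for 48 h to eight concentrations (top 100 uM, half-log dilutions, 0.5% DMSO), in duplicate. NFE2L2 mRNA was quantified by TaqMan qRT-PCR, normalized to ACTB, GAPDH and POLR2A, with bidirectional fitting versus DMSO.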

[13] = read-out: succinate dehydrogenase complex iron sulfur subunit B (SDHB), SDHB (gene 6390); assay: LTEA_HepaRG_SDHB: Life Technologies and Expression Analysis (LTEA) Assay for succinate dehydrogenase complex iron sulfur subunit B (SDHB) using HepaRG (AID 2283528)
Procedure, shortened: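 HepaRG cells (~100,000/well, plated 48 h) exposed in duplicate for 48 h in serum-free induction medium to 8-point half-log series from 100 uM in 0.5% DMSO; mRNA by qRT-PCR normalised to ACTB, GAPDH, POLR2A; bidirectional fit versus DMSO.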

[14] = read-out: Signal transducer and activator of transcription 3 (Homo sapiens) (UniProt P40763); assay: LTEA_HepaRG_STAT3: Life Technologies and Expression Analysis (LTEA) Assay for Signal transducer and activator of transcription (STAT3) using HepaRG (AID 2283529)
Procedure, shortened: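 Differentiated human HepaRG cells in serum-free induction medium were exposed in duplicate for 48 h to eight half-log concentrations up to 100 uM in 0.5% DMSO. STAT3 mRNA was quantified by TaqMan qRT-PCR, normalized to ACTB, GAPDH and POLR2A, and fitted bidirectionally against DMSO.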

[15] = read-out: solute carrier (SLCO1B1), SLCO1B1 (gene 10599); assay: LTEA_HepaRG_SLCO1B1: Life Technologies and Expression Analysis (LTEA) Assay for solute carrier (SLCO1B1) using HepaRG (AID 2283530)
Procedure, shortened: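 Differentiated human HepaRG cells were exposed for 48 h in serum-free induction medium to eight half-log concentrations, top 100 uM, in 0.5% DMSO. SLCO1B1 mRNA was measured by qRT-PCR, normalized to ACTB, GAPDH and POLR2A, and fitted bidirectionally against DMSO.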

[16] = read-out: Transforming Growth Factor (TGFA), TGFA (gene 7039); assay: LTEA_HepaRG_TGFA: Life Technologies and Expression Analysis (LTEA) Assay for Transforming Growth Factor (TGFA) using HepaRG (AID 2283532)
Procedure, shortened: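 Differentiated human HepaRG cells, plated 48 h then switched to serum-free induction medium, were exposed in duplicate for 48 h to 8-point half-log series from 100 uM in 0.5% DMSO. TGFA mRNA measured by qRT-PCR, normalized to ACTB/GAPDH/POLR2A, bidirectional fit versus DMSO.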

[17] = read-out: Transforming Growth Factor (TGFB1), TGFB1 (gene 7040); assay: LTEA_HepaRG_TGFB1: Life Technologies and Expression Analysis (LTEA) Assay for Transforming Growth Factor (TGFB1) Transporter using HepaRG (AID 2283533)
Procedure, shortened: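 Differentiated HepaRG cells exposed 48 hr in serum-free induction medium to eight half-log concentrations up to 100 uM (0.5% DMSO), duplicate; TGFB1 mRNA by TaqMan qRT-PCR normalised to ACTB, GAPDH, POLR2A; bidirectional fit against DMSO.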

[18] = read-out: TIMP1, TIMP1 (gene 7076); assay: LTEA_HepaRG_TIMP1: Life Technologies and Expression Analysis (LTEA) Assay for TIMP1 using HepaRG (AID 2283534)
Procedure, shortened: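 Differentiated HepaRG cells exposed 48 h in serum-free induction medium, duplicates, eight half-log concentrations from 100 uM in 0.5% DMSO. TIMP1 mRNA by qRT-PCR normalized to ACTB, GAPDH, POLR2A; bidirectional fitting against DMSO.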

[19] = read-out: sulfotransferase 2A1 (SULT2A1), SULT2A1 (gene 6822); assay: LTEA_HepaRG_SULT2A1: Life Technologies and Expression Analysis (LTEA) Assay for sulfotransferase 2A1 (SULT2A1) using HepaRG (AID 2283531)
Procedure, shortened: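 HepaRG human liver cells, 48 h exposure in serum-free induction medium to 8 half-log concentrations topping at 100 µM (0.5% DMSO), duplicate wells. SULT2A1 mRNA measured by TaqMan qRT-PCR, normalized to ACTB/GAPDH/POLR2A; bidirectional fit against DMSO.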

Measured: AC50

Chain of Signal transducer and activator of transcription 3 (Homo sapiens) (P40763 whole entry, looked up): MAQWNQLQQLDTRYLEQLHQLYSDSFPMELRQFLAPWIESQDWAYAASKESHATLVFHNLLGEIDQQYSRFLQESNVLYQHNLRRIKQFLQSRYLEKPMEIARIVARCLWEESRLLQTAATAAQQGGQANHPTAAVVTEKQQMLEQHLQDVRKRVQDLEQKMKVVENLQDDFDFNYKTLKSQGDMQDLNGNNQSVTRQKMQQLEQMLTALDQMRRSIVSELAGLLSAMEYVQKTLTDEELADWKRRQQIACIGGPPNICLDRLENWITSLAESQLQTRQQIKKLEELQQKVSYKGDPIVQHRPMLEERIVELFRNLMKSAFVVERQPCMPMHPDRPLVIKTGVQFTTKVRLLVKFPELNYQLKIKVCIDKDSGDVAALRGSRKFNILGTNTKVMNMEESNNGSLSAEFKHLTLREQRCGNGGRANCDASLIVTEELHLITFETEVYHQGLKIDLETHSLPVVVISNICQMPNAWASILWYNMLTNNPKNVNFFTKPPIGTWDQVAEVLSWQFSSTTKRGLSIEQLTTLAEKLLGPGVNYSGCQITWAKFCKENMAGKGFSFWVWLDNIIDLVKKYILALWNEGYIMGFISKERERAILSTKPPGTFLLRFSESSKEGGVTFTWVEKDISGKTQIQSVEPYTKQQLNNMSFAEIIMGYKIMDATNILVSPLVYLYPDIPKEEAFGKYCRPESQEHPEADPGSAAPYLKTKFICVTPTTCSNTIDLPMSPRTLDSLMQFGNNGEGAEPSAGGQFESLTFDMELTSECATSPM
Chain of Nuclear factor erythroid 2-related factor 2 (Homo sapiens) (Q16236 whole entry, looked up): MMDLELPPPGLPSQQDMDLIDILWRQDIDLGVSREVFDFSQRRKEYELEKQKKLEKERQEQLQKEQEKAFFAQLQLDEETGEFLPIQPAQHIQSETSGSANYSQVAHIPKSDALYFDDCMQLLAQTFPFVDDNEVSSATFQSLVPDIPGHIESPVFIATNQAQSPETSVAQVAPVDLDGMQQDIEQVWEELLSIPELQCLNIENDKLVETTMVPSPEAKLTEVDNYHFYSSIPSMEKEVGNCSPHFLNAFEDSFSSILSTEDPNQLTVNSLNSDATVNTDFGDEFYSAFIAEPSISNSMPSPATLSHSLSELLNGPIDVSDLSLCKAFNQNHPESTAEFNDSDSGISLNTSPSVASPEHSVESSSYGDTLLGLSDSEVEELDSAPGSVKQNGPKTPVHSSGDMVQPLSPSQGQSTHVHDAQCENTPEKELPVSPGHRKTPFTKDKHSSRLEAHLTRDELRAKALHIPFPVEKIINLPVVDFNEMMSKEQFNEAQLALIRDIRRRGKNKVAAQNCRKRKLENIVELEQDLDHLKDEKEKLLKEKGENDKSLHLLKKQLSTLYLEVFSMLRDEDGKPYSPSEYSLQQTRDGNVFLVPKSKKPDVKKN

CC(C)(C)c1csc(-c2cc3cc(OCc4ccccc4CC(=O)O)ccc3o2)n1
inactive: [12]
active: [1] 81.8 µM | [2] 90.7 µM | [3] 32.8 µM | [4] 32 µM | [5] 85.6 µM | [6] 50 µM | [7] 85.2 µM | [8] 80.1 µM | [9] 25 µM | [10] 12 µM | [11] 93.4 µM | [13] 84.8 µM | [14] 91 µM | [15] 50 µM | [16] 85.4 µM | [17] 81.9 µM | [18] 78.4 µM

CCCCOC(=O)c1ccc(O)cc1
inactive: all assays above

O=C1O[C@H]([C@@H](O)CO)C(O)=C1O
inactive: all assays above
